Laboratory results taken from PubChem BioAssay (NCI).
Compounds without any hit were thinned out: in the full panel of roughly 83,000, 20% have a hit.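 Cell lines were cultured in 96-well plates, exposed to a single compound concentration, and assessed for percent growth 48 hours later.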 Unmarked numbers belong to inactive results. Activity calls are given as the source filed them. The calls were made as follows: active = growth percent below 10; inactive = the rest.

What follows are compounds tested on SK-MEL-2 melanoma (assay: NCI-60 one-dose screen, 48 h (100 = growth as untreated, 0 = no growth, -100 = all killed)). Conditions: 10 µM unless noted.

SMILES | growth
O=[N+]([O-])c1cc(CCl)ccc1OCCBr | 106%
O=C1COCCN1c1ccc(Nc2nc(Cl)nc(N3CCOCC3)n2)cc1 | 91.6%
O=C(OCc1ccc2c(Cl)cc(Cl)c(O)c2n1)N1CCNCC1 | 59.1%
Cc1ccc(S(=O)(=O)NCCCNc2nccc(-c3c(-c4cccc(F)c4)nc4occn34)n2)cc1 | 87.8%
COc1cc(Cl)cc(-c2nn(C(=O)NS(=O)(=O)c3ccccc3)cc2-c2ccncc2)c1 | 98.7%
Cn1cc(-c2noc(-c3cn(C)c4ncccc34)n2)c2cc(Cl)ccc21 | 97.3%
CC(C)CSc1ncnc2nc[nH]c12 | 107%
Cc1cnc([C@]23CC[C@@H](C)[C@H](C)[C@H]2C2=CC[C@@H]4[C@@]5(C)Cc6c([nH]c7ccccc67)C(C)(C)[C@@H]5CC[C@@]4(C)[C@]2(C)CC3)o1 | 77.4% [100 µM]
CC1(C)CC[C@]2(C(=O)O)CC[C@]3(C)C(=CC[C@@H]4[C@@]5(C)C/C(=C/c6ccco6)C(=O)C(C)(C)[C@@H]5CC[C@]43C)[C@@H]2C1 | -69.3% [100 µM] (active)

What follows are compounds tested on EKVX NSCLC in the same assay as above. Conditions: 10 µM unless noted.

SMILES | growth
O=C(Nc1cccc(F)c1)c1cc(=O)[nH]c2cc(Br)ccc12 | 63%
COC(=O)[C@]12CCC(C)(C)C[C@H]1C1=CC[C@@H]3[C@@]4(C)C/C(=C/c5cccnc5)C(=O)C(C)(C)[C@@H]4CC[C@@]3(C)[C@]1(C)CC2 | -44.8% [100 µM] (active)
N#C/C(C(=O)c1ccccc1)=C1/C(=O)Nc2ccc(Br)cc21 | 87.5%
COc1ccc(-c2cc(-c3ccc(Cl)cc3)nc(NCCCCNc3ccnc4cc(Cl)ccc34)n2)cc1 | 77.3%
CCCSc1nc(N)nc2nc[nH]c12 | 106%
CCN(CC)c1ccc2cc(NC(=O)OCCNC(=O)CCNC(=O)[C@H](CC(C)C)NC(=O)C(C)(C)NC(=O)C(C)(C)NC(=O)[C@H](CC(C)C)NC(=O)CCNC(=O)C(C)(C)NC(=O)[C@H](CC(C)C)NC(=O)CCNC(=O)[C@@](C)(CC)NC(=O)[C@H](C)NC(=O)CCNC(=O)C(C)(C)NC(=O)[C@H](C)NC(=O)[C@@H]3CCCN3C(=O)[C@@](C)(CC)NC(=O)[C@H](Cc3ccccc3)NC(=O)C3CCCN3C(=O)C(C)(C)NC(=O)C3CCCN3C(=O)C(C)(C)NC(C)=O)c(=O)oc2c1 (some centres not stated) | -100% (active)
C=C(C)[C@@H]1CC[C@]2(C(=O)N3CCN(C)CC3)CC[C@]3(C)[C@H](CC[C@@H]4[C@@]5(C)C/C(=C/c6ccncc6)[C@H](O)C(C)(C)[C@@H]5CC[C@]43C)[C@@H]12 | -1.55% [100 µM] (active)
CC[C@@](C)(NC(=O)[C@H](C)NC(=O)CCNC(=O)C(C)(C)NC(=O)[C@H](C)NC(=O)[C@@H]1CCCN1C(=O)[C@@](C)(CC)NC(=O)[C@H](Cc1ccccc1)NC(=O)C1CCCN1C(=O)C(C)(C)NC(=O)C1CCCN1C(=O)C(C)(C)NC(C)=O)C(=O)NCCC(=O)N[C@@H](CC(C)C)C(=O)NC(C)(C)C(=O)NCCC(=O)N[C@@H](CC(C)C)C(=O)NC(C)(C)C(=O)NC(C)(C)C(=O)N[C@@H](CC(C)C)C(=O)NCCC(=O)NCO (some centres not stated) | -100% (active)
C#C[C@]1(O)CC[C@H]2[C@@H]3CC=C4c5nc(Nc6ncccn6)sc5CC[C@]4(C)[C@H]3CC[C@@]21C | 43.6%
CC(C)(C)c1cc(C(=O)N2CCC(C(=O)NCCN)CC2)cc(C(C)(C)C)c1 | 84.7%
CCOC(=O)/C(C#N)=C(\C)CCc1ccccc1 | 105%
COc1ccc2c3ccnc(C(F)(F)F)c3n(CCCCN)c2c1 | 45.7%
O=C(O)c1cccc(CN2CCN(c3cc4c(cc3F)c(=O)c(C(=O)O)cn4C3CC3)CC2)c1O | 100%
CCN(CC)c1ccc2cc(C(Nc3ccc(Br)c(C(F)(F)F)c3)c3nnnn3C(C)(C)C)c(=O)oc2c1 (configuration not stated) | 87.7%
O=C(NCCCNC(=O)OCc1ccc2c(Br)cc(Br)c(O)c2n1)OCc1ccc2c(Br)cc(Br)c(O)c2n1 | -5.94% (active)
C[N+](C)(C)c1ncnc2[n-]cnc12 | 81.8%
O=S(=O)(c1ccc(N/N=C\c2ccccc2Cl)cc1)c1ccc(N/N=C/c2ccccc2Cl)cc1 | 84.5%
CCCOc1ccc(-c2nc(-c3ccc(N)cc3)cs2)cc1 | 95.6%
